Laboratory results from PubChem BioAssay.
For some assays here: Potency and affinity values are given separately. Calls of active or inactive are those of the source. Unless noted, no rule for the calls is given here.

What was measured:
[1] = antimalarial activity against Dd2 strain (AID 2302;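 active = growth inhibition above 50% at the single 2 µM test dose, taken to imply half-maximal potency below 2 µM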;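 also: 0% = DMSO untreated growth and 100% = chloroquine plus artemisinin killed control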); conditions: P. falciparum Dd2 in RBCs, LDH growth readout, 72 h; at 2 µM; hits give high values
[2] = human hepatoma cell viability loss – ATP luminescence, cytotoxicity control for P. falciparum antimalarial project, primary screen (AID 2303;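 active = inhibition above 50%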;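 also: 0% = DMSO wells and 100% = digitonin-killed cells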); conditions: HepG2 viability, 24-48 h, at 10 µM, hits give high values
[3] = target: L-lactate dehydrogenase (Plasmodium falciparum (isolate CDC / Honduras)) (UniProt Q27743); assay: PfLDH activity inhibition – cell lysate, 3D7 strain, counter-screen for P. falciparum growth inhibition project (AID 2304);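 also: 0% = vehicle and 100% = reference inhibitor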; conditions: P. falciparum 3D7 crude extract, LDH APAD/NBT absorbance; at 2 µM; hits give high values
Sequence of L-lactate dehydrogenase (Plasmodium falciparum (isolate CDC / Honduras)) (Q27743 whole entry, looked up): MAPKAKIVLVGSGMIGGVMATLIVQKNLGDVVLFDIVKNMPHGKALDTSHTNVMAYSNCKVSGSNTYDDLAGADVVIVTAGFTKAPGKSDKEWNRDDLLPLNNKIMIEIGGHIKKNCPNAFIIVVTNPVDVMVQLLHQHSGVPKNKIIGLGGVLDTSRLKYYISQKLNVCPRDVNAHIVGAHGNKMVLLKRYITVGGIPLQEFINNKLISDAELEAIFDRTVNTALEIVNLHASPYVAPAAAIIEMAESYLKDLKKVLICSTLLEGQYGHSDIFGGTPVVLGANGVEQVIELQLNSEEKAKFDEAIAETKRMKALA

[4] = inhibition of 3D7 malaria parasite growth – strain 3D7 (AID 2306);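 also: 0% = DMSO wells and 100% = chloroquine plus artemisinin control wells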; conditions: P. falciparum 3D7 erythrocytic growth, LDH absorbance, 72 h; at 2 µM; hits give high values
[5] = target: Calcium-dependent protein kinase 1 (Plasmodium falciparum (isolate 3D7)) (UniProt P62344); assay: PfCDPK1 kinase inhibitors, biochemical, TCAMS library (AID 1159585; cut-off not given, nearly all actives have IC50 up to about 0.98 µM;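 also: inhibitors leave more ATP so luminescence rises with inhibition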); conditions: recombinant PfCDPK1, Kinase-Glo ATP depletion luminescence
Sequence of Calcium-dependent protein kinase 1 (Plasmodium falciparum (isolate 3D7)) (P62344 whole entry, looked up): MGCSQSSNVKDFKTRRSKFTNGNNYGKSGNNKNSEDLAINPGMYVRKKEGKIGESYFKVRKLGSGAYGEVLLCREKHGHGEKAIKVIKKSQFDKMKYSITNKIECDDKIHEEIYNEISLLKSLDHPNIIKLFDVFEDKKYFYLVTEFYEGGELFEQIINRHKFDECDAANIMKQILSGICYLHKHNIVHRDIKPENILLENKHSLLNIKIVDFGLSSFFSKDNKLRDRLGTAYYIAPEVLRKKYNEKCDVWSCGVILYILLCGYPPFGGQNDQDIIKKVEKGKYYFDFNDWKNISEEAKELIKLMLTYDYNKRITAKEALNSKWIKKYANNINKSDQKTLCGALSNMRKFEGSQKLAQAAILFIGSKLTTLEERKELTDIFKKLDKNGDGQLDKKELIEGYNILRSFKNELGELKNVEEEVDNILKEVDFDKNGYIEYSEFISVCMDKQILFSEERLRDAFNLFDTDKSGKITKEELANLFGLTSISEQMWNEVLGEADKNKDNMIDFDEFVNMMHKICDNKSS

[6] = target: Plasmodium falciparum protein kinase 6 (PK6, PF3D7_1337100) (UniProt Q8IDW1); assay: PfPK6 kinase inhibitors, biochemical, TCAMS library (AID 1159586); conditions: recombinant PfPK6, Kinase-Glo ATP depletion luminescence
Sequence of Plasmodium falciparum protein kinase 6 (PK6, PF3D7_1337100) (Q8IDW1 1-305): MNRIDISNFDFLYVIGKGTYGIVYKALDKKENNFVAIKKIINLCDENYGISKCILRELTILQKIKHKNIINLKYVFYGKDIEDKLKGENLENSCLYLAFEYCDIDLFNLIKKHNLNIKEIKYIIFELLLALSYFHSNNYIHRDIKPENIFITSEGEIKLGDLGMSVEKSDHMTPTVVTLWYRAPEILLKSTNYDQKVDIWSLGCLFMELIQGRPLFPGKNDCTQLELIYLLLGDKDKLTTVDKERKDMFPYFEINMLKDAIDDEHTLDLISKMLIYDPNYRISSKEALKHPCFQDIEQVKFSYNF

[7] = target: Protein kinase 7 (PK7), Plasmodium falciparum 3D7 (PF3D7_0213400) (UniProt Q7YTF7); assay: inhibition of Plasmodium PK7 catalytic activity – biochemical, TCAMS antimalarial set, Kinase-Glo luminescence (AID 1159587); conditions: recombinant PfPK7, Kinase-Glo ATP depletion luminescence
Sequence of Protein kinase 7 (PK7), Plasmodium falciparum 3D7 (PF3D7_0213400) (Q7YTF7 1-343): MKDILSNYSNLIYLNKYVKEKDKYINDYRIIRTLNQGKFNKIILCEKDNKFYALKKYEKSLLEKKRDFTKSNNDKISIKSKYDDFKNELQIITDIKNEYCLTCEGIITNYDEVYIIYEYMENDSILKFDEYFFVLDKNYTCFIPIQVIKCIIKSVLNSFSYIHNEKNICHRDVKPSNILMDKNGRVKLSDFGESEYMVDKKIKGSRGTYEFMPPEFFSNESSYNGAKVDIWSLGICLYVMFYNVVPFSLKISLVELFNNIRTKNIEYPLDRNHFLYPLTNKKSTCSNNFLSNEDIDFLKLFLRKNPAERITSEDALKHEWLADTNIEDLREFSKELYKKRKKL

[8] = target: Calcium-dependent protein kinase 4 (Plasmodium falciparum (isolate 3D7)) (UniProt Q8IBS5); assay: PfCDPK4 kinase inhibitors, biochemical, TCAMS library (AID 1159588; cut-off not given, nearly all actives have IC50 up to about 0.91 µM); conditions: recombinant PfCDPK4, Kinase-Glo ATP depletion luminescence
Sequence of Calcium-dependent protein kinase 4 (Plasmodium falciparum (isolate 3D7)) (Q8IBS5 whole entry, looked up): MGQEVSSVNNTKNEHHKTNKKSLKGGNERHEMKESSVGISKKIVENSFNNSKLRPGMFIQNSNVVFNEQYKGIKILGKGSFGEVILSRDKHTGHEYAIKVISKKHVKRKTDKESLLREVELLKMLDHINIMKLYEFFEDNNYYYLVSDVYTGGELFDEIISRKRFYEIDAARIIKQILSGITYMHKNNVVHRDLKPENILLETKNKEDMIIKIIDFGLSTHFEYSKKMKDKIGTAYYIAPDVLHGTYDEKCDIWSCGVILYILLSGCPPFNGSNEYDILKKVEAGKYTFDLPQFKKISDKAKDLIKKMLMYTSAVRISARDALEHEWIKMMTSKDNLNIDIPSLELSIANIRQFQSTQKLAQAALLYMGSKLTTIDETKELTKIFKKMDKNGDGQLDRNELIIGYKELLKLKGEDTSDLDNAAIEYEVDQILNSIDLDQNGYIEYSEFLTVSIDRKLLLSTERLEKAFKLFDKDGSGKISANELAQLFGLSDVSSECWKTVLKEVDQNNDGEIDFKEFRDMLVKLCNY

COc1cc2cc(-c3nc4ccccc4[nH]3)c(N)nc2cc1OC
active: growth inhibition [1] 100% | inhibition [2] 91% | growth inhibition [4] 100%
inactive: inhibition [3] 1% | outcome [5] | outcome [6] | outcome [7] | outcome [8]

CN(Cc1cc(C(F)(F)F)cc(C(F)(F)F)c1)C(=O)C(Cc1ccc(F)cc1)C1CCCNC1 (stereo not given)
active: growth inhibition [1] 89% | growth inhibition [4] 96%
inactive: inhibition [2] 10% | inhibition [3] 4% | outcome [5] | outcome [6] | outcome [7] | outcome [8]

Cc1noc(C)c1-c1cccc(CNCc2cccc(-c3cccc(-c4nc5ccc(F)cc5[nH]4)c3)c2)c1
inactive: inhibition [2] 18% | inhibition [3] 3% | outcome [5] | outcome [6] | outcome [7] | outcome [8]
active: growth inhibition [1] 73% | growth inhibition [4] 103%

O=C(/C=C/c1ccc(Cl)cc1)NCCCCCN1CCCC(C(=O)Nc2ccc(Cl)cc2)C1 (stereo not given)
active: growth inhibition [4] 94%
inactive: growth inhibition [1] 6% | inhibition [2] 24% | inhibition [3] 8% | outcome [5] | outcome [6] | outcome [7] | outcome [8]

CSc1nc2nc(C)c(Cc3cccc(C(F)(F)F)c3)c(C)n2n1
active: growth inhibition [1] 95% | growth inhibition [4] 98%
inactive: inhibition [2] 4% | inhibition [3] 2% | outcome [5] | outcome [6] | outcome [7] | outcome [8]

CCOc1cc(N)c2nc3ccc([N+](=O)[O-])cc3cc2c1
inactive: inhibition [3] 7% | outcome [5] | outcome [6] | outcome [7] | outcome [8]
active: growth inhibition [1] 78% | inhibition [2] 73% | growth inhibition [4] 100%

O=C(Nc1cccc(CN2CCN(C(=O)c3ccccc3)CC2)c1)c1cccs1
active: growth inhibition [1] 97% | growth inhibition [4] 95%
inactive: inhibition [2] 15% | inhibition [3] 1% | outcome [5] | outcome [6] | outcome [7] | outcome [8]

O=C(NC1CCCC1)c1cc2c(=O)n3ccccc3nc2nc1NCCc1ccccc1
active: growth inhibition [1] 61% | growth inhibition [4] 101%
inactive: inhibition [2] 19% | inhibition [3] 2% | outcome [5] | outcome [6] | outcome [7] | outcome [8]

Cc1cc(NC(=O)[C@H](CC2CCCCC2)Nc2ccc(C#N)c3ccccc23)ccc1F
inactive: inhibition [2] 21% | inhibition [3] -6% | outcome [5] | outcome [6] | outcome [7] | outcome [8]
active: growth inhibition [1] 99% | growth inhibition [4] 102%

N#Cc1cc([N+](=O)[O-])ccc1-n1nc(-c2cccc(Cl)c2)n(Cc2ccco2)c1=S
active: growth inhibition [1] 100% | growth inhibition [4] 101%
inactive: inhibition [2] 12% | inhibition [3] -1% | outcome [5] | outcome [6] | outcome [7] | outcome [8]

COc1ccc(-c2ccc(NC(=O)c3cccc(F)c3)cc2)cc1CN1CCCN(C)CC1
inactive: growth inhibition [1] 49% | inhibition [2] 32% | inhibition [3] -1% | outcome [5] | outcome [6] | outcome [7] | outcome [8]
active: growth inhibition [4] 100%

N#Cc1cccc(CNC(=O)c2cccc(Nc3ccnc4ccc(F)cc34)c2)c1
inactive: growth inhibition [1] 26% | inhibition [2] -1% | inhibition [3] 0% | outcome [5] | outcome [6] | outcome [7] | outcome [8]
active: growth inhibition [4] 87%

CC1CCN(CC[C@H]2CCCN2S(=O)(=O)c2cccc(NC(=O)c3ccc(-c4ccccc4)cc3)c2)CC1
active: growth inhibition [4] 87%
inactive: growth inhibition [1] 36% | inhibition [2] 38% | inhibition [3] -6% | outcome [5] | outcome [6] | outcome [7] | outcome [8]

Cc1ccc(NC(=O)Cc2noc(CC3CCCN3C(=O)N[C@@H](C)c3ccccc3)n2)cc1 (stereo not given in full)
inactive: inhibition [2] 1% | inhibition [3] -1% | outcome [5] | outcome [6] | outcome [7] | outcome [8]
active: growth inhibition [1] 90% | growth inhibition [4] 95%

C=C(NC(=O)c1cc(C)cc(C)c1)C(=O)OC
inactive: growth inhibition [1] -2% | inhibition [2] 21% | inhibition [3] -3% | outcome [5] | outcome [6] | outcome [7] | outcome [8]
active: growth inhibition [4] 95%

Cc1ccc(CNC(=O)[C@H](Cc2ccccc2)Nc2cc(C)nc(NCc3ccccc3C)n2)cc1
inactive: inhibition [2] 23% | inhibition [3] 0% | outcome [5] | outcome [6] | outcome [7] | outcome [8]
active: growth inhibition [1] 50% | growth inhibition [4] 97%

COCCCNC(=S)NN=C(C)c1ccccn1
inactive: inhibition [3] 3% | outcome [5] | outcome [6] | outcome [7] | outcome [8]
active: growth inhibition [1] 99% | inhibition [2] 55% | growth inhibition [4] 100%

CCc1c(C(=O)NC2CCC(N3CCC(c4ccccc4C)CC3)CC2)[nH]c2ccc(OC)cc12 (stereo not given)
inactive: inhibition [3] -1% | outcome [5] | outcome [6] | outcome [7] | outcome [8]
active: growth inhibition [1] 100% | inhibition [2] 78% | growth inhibition [4] 101%

Cc1cc(C)n2nc(C(=O)Nc3cc(C(F)(F)F)ccc3N3CCOCC3)nc2n1
active: growth inhibition [1] 91% | growth inhibition [4] 94%
inactive: inhibition [2] 2% | inhibition [3] -3% | outcome [5] | outcome [6] | outcome [7] | outcome [8]

COc1ccc(S(=O)(=O)N(c2cc(Br)cc3c2OCC3)S(=O)(=O)c2ccc(OC)c(N3CCN(C)CC3)c2)cc1N1CCN(C)CC1
active: growth inhibition [1] 98% | inhibition [2] 67% | growth inhibition [4] 81%
inactive: inhibition [3] -8% | outcome [5] | outcome [6] | outcome [7] | outcome [8]

C=CCc1cccc(CN2CCC(c3cc(=O)[nH]c(-c4ccccn4)n3)CC2)c1O
inactive: inhibition [2] 46% | inhibition [3] -2% | outcome [5] | outcome [6] | outcome [7] | outcome [8]
active: growth inhibition [1] 75% | growth inhibition [4] 91%

Cc1ccc(C2(C)CC(C)(C)N(C(=O)COc3ccc4ccccc4c3)c3ccccc32)cc1 (stereo not given)
inactive: inhibition [2] 0% | inhibition [3] -2% | outcome [5] | outcome [6] | outcome [7] | outcome [8]
active: growth inhibition [1] 98% | growth inhibition [4] 100%

NC(N)=Nc1cccc(NC(=O)Nc2cccc(N=C(N)N)c2)c1
active: growth inhibition [1] 71% | growth inhibition [4] 87%
inactive: inhibition [2] -7% | inhibition [3] 7% | outcome [5] | outcome [6] | outcome [7] | outcome [8]

c1cc(CN2CCC(CCN3CCCCC3)CC2)cc(-c2cccc(-c3nc4ccccc4[nH]3)c2)c1
active: growth inhibition [1] 101% | inhibition [2] 95% | growth inhibition [4] 100%
inactive: inhibition [3] -3% | outcome [5] | outcome [6] | outcome [7] | outcome [8]

CCOc1c(CCNCCCCNCCc2ccc3ccccc3c2OCC)ccc2ccccc12
inactive: inhibition [3] -3% | outcome [5] | outcome [6] | outcome [7] | outcome [8]
active: growth inhibition [1] 87% | inhibition [2] 100% | growth inhibition [4] 94%

COc1ccc2nccc([C@@H](O)CN3CCC(NC(=O)/C=C/c4ccc5ccccc5n4)CC3)c2c1
inactive: growth inhibition [1] 9% | inhibition [2] 12% | inhibition [3] 1% | outcome [5] | outcome [6] | outcome [7] | outcome [8]
active: growth inhibition [4] 91%

N#Cc1ccc(C(=O)NC2CCN(CCCCCNC(=O)/C=C/c3ccc(Cl)c(Cl)c3)CC2)cc1
active: growth inhibition [4] 98%
inactive: growth inhibition [1] 1% | inhibition [2] 13% | inhibition [3] -4% | outcome [5] | outcome [6] | outcome [7] | outcome [8]

Cc1ccccc1C1CCN(C2CCC(NC(=O)c3ccc(-c4cccc(C(F)(F)F)c4)o3)CC2)CC1 (stereo not given)
inactive: inhibition [3] -2% | outcome [5] | outcome [6] | outcome [7] | outcome [8]
active: growth inhibition [1] 101% | inhibition [2] 56% | growth inhibition [4] 99%

Cc1ccc(Oc2cnn(C)c(=O)c2Nc2cccc(C(=O)NCCc3ccccn3)c2)c(C)c1
inactive: inhibition [2] 0% | inhibition [3] -4% | outcome [5] | outcome [6] | outcome [7] | outcome [8]
active: growth inhibition [1] 94% | growth inhibition [4] 94%

CN1CCN(C(C(=O)NCc2cc(Cl)cc(Cl)c2)c2ccc(NC(=O)Nc3ccccc3)cc2)CC1 (stereo not given)
active: growth inhibition [4] 98%
inactive: growth inhibition [1] 43% | inhibition [2] 23% | inhibition [3] -5% | outcome [5] | outcome [6] | outcome [7] | outcome [8]

c1ccc(-c2ccc(-c3nc4ccccc4[nH]3)cc2)cc1
active: growth inhibition [1] 83% | growth inhibition [4] 93%
inactive: inhibition [2] 10% | inhibition [3] -5% | outcome [5] | outcome [6] | outcome [7] | outcome [8]

NC1CCN(Cc2ccc(-c3ccc(-c4nc5ccc(F)cc5[nH]4)s3)cc2)C1 (stereo not given)
active: growth inhibition [1] 98% | growth inhibition [4] 100%
inactive: inhibition [2] 32% | inhibition [3] 3% | outcome [5] | outcome [6] | outcome [7] | outcome [8]

CCOC(=O)CN(c1ccc(Br)cc1OCCOc1cc(Br)ccc1N(CC(=O)OCC)C(C)C(=O)OCC)C(C)C(=O)OCC (stereo not given)
inactive: growth inhibition [1] 6% | inhibition [2] -15% | inhibition [3] 6% | outcome [5] | outcome [6] | outcome [7] | outcome [8]
active: growth inhibition [4] 94%

S=C(NCCCCCN1CCC(c2c[nH]c3ccccc23)CC1)Nc1cccc(I)c1
active: inhibition [2] 69% | growth inhibition [4] 99%
inactive: growth inhibition [1] 14% | inhibition [3] -3% | outcome [5] | outcome [6] | outcome [7] | outcome [8]

CCNc1cc(C(=O)N[C@@H](Cc2ccccc2)[C@H](O)CN[C@@H](C)c2ccccc2)cc(N2CCCC2=O)c1
inactive: inhibition [2] 7% | inhibition [3] 8% | outcome [5] | outcome [6] | outcome [7] | outcome [8]
active: growth inhibition [1] 96% | growth inhibition [4] 98%

CS(=O)(=O)c1ccc(CCNCc2ccc(-c3ccc(CN(C(=O)c4ccco4)C4CCN(Cc5ccccc5)CC4)cc3)nc2)cc1
active: growth inhibition [4] 85%
inactive: growth inhibition [1] 38% | inhibition [2] 13% | inhibition [3] -1% | outcome [5] | outcome [6] | outcome [7] | outcome [8]

CN1CCN(c2cc3c(cc2Cl)CCN3C(=O)Nc2ccc(NC(=O)c3ccc(C(F)(F)F)cc3)cc2)CC1
active: growth inhibition [1] 99% | inhibition [2] 98% | growth inhibition [4] 100%
inactive: inhibition [3] -4% | outcome [5] | outcome [6] | outcome [7] | outcome [8]

COc1ccc2nccc([C@@H](O)CN3CCC(NCc4cc5cccc(OC)c5o4)CC3)c2c1
active: growth inhibition [1] 81% | growth inhibition [4] 99%
inactive: inhibition [2] 10% | inhibition [3] -8% | outcome [5] | outcome [6] | outcome [7] | outcome [8]

CSc1cccc(Nc2nc3ccc(S(=O)(=O)NCC(C)C)cc3n2C(C)C(C)C)c1 (stereo not given)
inactive: inhibition [2] 3% | inhibition [3] -2% | outcome [5] | outcome [6] | outcome [7] | outcome [8]
active: growth inhibition [1] 91% | growth inhibition [4] 93%

Cc1nc(-c2nc(N3CCC(O)CC3)ncc2-c2ccsc2)sc1C
inactive: growth inhibition [1] 35% | inhibition [2] 6% | inhibition [3] -2% | outcome [5] | outcome [6] | outcome [7] | outcome [8]
active: growth inhibition [4] 83%
